Experimental data reported in PubChem BioAssay (NCATS).
Results filed as inconclusive are left out. Calls of active or inactive are those of the source. Calls come from the whole dose curve; as a rule, active = well fitted cell-killing curve with a large enough effect; inconclusive = small, poorly fitted or top-dose-only effect, or effect the other way; inactive = flat fitted curve, though single readings scatter.

Legend:
Experiment in all cases: Primary qHTS to identify gynecologic anti-cancer compounds using libraries of approved drugs and bioactive compounds (AID 1345084); note: nearly all actives have a fitted effect of over 55% in size
Conditions in all cases: Gynecologic cancer cell panel viability, ATPlite luminescence, 48 h; series mostly up to 57.5 µM
OV90 = tested on: OV90
Procedure, shortened: (§1)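 Cell viability after 48 h drug treatment, ATPlite luminescence readout; five doses.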

PA-1 = tested on: PA-1
Procedure, shortened: as §1

SKOV3 = tested on: SKOV3
Procedure, shortened: as §1

Tov-21-G = tested on: Tov-21-G
Procedure, shortened: as §1

Tov112D = tested on: Tov112D
Procedure, shortened: as §1
% is set by controls: 0 for no effect and ±100 for the full control effect.

CC12CCC3c4ccc(OC5OC(C(=O)O)C(O)C(O)C5O)cc4CCC3C1CCC2O (stereo not given)
inactive: Potency (OV90) | Potency (PA-1) | Potency (SKOV3) | Potency (Tov-21-G) | Potency (Tov112D)

CC(C)c1ccc(CO)cc1O[C@@H]1O[C@H](CO)[C@@H](O)[C@H](O)[C@H]1O
inactive: Potency (OV90) | Potency (PA-1) | Potency (SKOV3) | Potency (Tov-21-G) | Potency (Tov112D)

COc1ccc(C2(O)CCC(N3CC[C@@H](NC(=O)CNC(=O)c4cccc(C(F)(F)F)c4)C3)CC2)cn1 (stereo not given in full)
inactive: Potency (OV90) | Potency (PA-1) | Potency (SKOV3) | Potency (Tov-21-G) | Potency (Tov112D)

O=C(OC[C@@]1(O)CO[C@@H](O[C@H]2[C@H](Oc3ccc(O)cc3)O[C@H](CO)[C@@H](O)[C@@H]2O)[C@@H]1O)c1ccc(O)cc1
inactive: Potency (OV90) | Potency (PA-1) | Potency (SKOV3) | Potency (Tov-21-G) | Potency (Tov112D)

CC1=CC(=O)CC(C)(C)[C@H]1/C=C/C(CO)O[C@@H]1O[C@H](CO)[C@@H](O)[C@H](O)[C@H]1O (stereo not given in full)
inactive: Potency (OV90) | Potency (PA-1) | Potency (SKOV3) | Potency (Tov-21-G) | Potency (Tov112D)

O=C(Nc1ccc(S(=O)(=O)Nc2nccs2)cc1)C(c1ccccc1)c1ccccc1
inactive: Potency (OV90) | Potency (PA-1) | Potency (SKOV3) | Potency (Tov-21-G) | Potency (Tov112D)

C[C@@H]1O[C@@H](O[C@H]2[C@H](O)[C@@H](O[C@@H]3O[C@H](CO)[C@@H](O)[C@H](O[C@@H]4O[C@H](CO)[C@@H](O)[C@H](O)[C@H]4O)[C@H]3O)[C@H](O[C@H]3CC[C@@]4(C)C(=CC[C@@H]5C4CC[C@@]4(C)C5C[C@@H]5OC6(CC[C@@](C)(CO[C@@H]7O[C@H](CO)[C@@H](O)[C@H](O)[C@H]7O)O6)[C@@H](C)[C@@H]54)C3)O[C@@H]2CO)[C@H](O)[C@H](O)[C@H]1O (stereo not given in full)
inactive: activity change, negative = cytotoxicity (OV90) 1.28% [at 6.55 µM] | activity change, negative = cytotoxicity (PA-1) -4.89% [at 6.55 µM] | activity change, negative = cytotoxicity (SKOV3) 5.85% [at 6.55 µM] | activity change, negative = cytotoxicity (Tov-21-G) -2.15% [at 6.55 µM] | activity change, negative = cytotoxicity (Tov112D) -2.67% [at 6.55 µM]

Cc1cc2c(c(=O)[nH]1)OC(C(O)CC(C)C)O2 (stereo not given)
inactive: Potency (OV90) | Potency (PA-1) | Potency (SKOV3) | Potency (Tov-21-G) | Potency (Tov112D)

CC(=O)OC[C@H]1O[C@H](O[C@]2(CO)O[C@H](CO)[C@@H](OC(=O)/C=C/c3ccccc3)[C@@H]2O)[C@H](O)[C@@H](O)[C@@H]1O
inactive: Potency (OV90) | Potency (PA-1) | Potency (SKOV3) | Potency (Tov-21-G) | Potency (Tov112D)

C[C@@H]1O[C@@H](O[C@H]2[C@H](OC(=O)[C@]34CCC(C)(C)C[C@H]3C3=CCC5[C@@]6(C)C[C@H](O)[C@H](O[C@@H]7O[C@H](CO)[C@@H](O)[C@H](O)[C@H]7O)[C@@](C)(CO)C6[C@H](O)C[C@@]5(C)[C@]3(C)C[C@H]4O)OC[C@H](O)[C@@H]2O)[C@H](O)[C@H](O)[C@H]1O[C@@H]1OC[C@@H](O)[C@H](O[C@H]2OC[C@](O)(CO)[C@H]2O)[C@H]1O (stereo not given in full)
inactive: activity change, negative = cytotoxicity (OV90) -6.86% [at 6.55 µM] | activity change, negative = cytotoxicity (PA-1) 24.7% [at 6.55 µM] | activity change, negative = cytotoxicity (SKOV3) 19.1% [at 6.55 µM] | activity change, negative = cytotoxicity (Tov-21-G) 8.26% [at 6.55 µM] | activity change, negative = cytotoxicity (Tov112D) 8.3% [at 6.55 µM]

CC/C=C\CCO[C@@H]1O[C@H](CO[C@@H]2OC[C@H](O)[C@H](O)[C@H]2O)[C@@H](O)[C@H](O)[C@H]1O
inactive: Potency (OV90) | Potency (PA-1) | Potency (SKOV3) | Potency (Tov-21-G) | Potency (Tov112D)

CCCC(=O)C1CCN(c2ncnc3c2CN(C(=O)c2ccc(-c4ccccc4)cc2)CC3)CC1
inactive: Potency (OV90) | Potency (PA-1) | Potency (SKOV3) | Potency (Tov-21-G) | Potency (Tov112D)

O=C(OCC1=CC(O)C2C=CO[C@@H](O[C@@H]3O[C@H](CO)[C@@H](O)[C@H](O)[C@H]3O)C12)c1ccccc1 (stereo not given in full)
inactive: Potency (OV90) | Potency (PA-1) | Potency (SKOV3) | Potency (Tov-21-G) | Potency (Tov112D)

N#C[C@@H]1C[C@H](F)CN1C(=O)CNC1[C@H]2CN(C(=O)c3ccc(F)cc3)C[C@@H]12 (stereo not given in full)
inactive: Potency (OV90) | Potency (PA-1) | Potency (SKOV3) | Potency (Tov-21-G) | Potency (Tov112D)

CC(C)=CCC/C(C)=C/CO[C@@H]1O[C@H](CO)[C@@H](OC(=O)/C=C/c2ccc(O)cc2)[C@H](O[C@@H]2O[C@@H](C)[C@H](O)[C@@H](O)[C@H]2O)[C@H]1O
inactive: Potency (OV90) | Potency (PA-1) | Potency (SKOV3) | Potency (Tov-21-G) | Potency (Tov112D)

COc1cc2c(c(OC)c1CC=C(C)C)C[C@H](c1ccc(O)cc1O)CO2
inactive: Potency (OV90) | Potency (PA-1) | Potency (SKOV3) | Potency (Tov-21-G) | Potency (Tov112D)

CC1C(=O)CC2C3CCC(C(=O)O)C12CC3(C)CO (stereo not given)
inactive: Potency (OV90) | Potency (PA-1) | Potency (SKOV3) | Potency (Tov-21-G) | Potency (Tov112D)

Cc1ccc(NC(=O)C(=O)NC2CC(C)(C)NC(C)(C)C2)cc1
inactive: Potency (OV90) | Potency (PA-1) | Potency (SKOV3) | Potency (Tov-21-G) | Potency (Tov112D)

COc1ccc([C@@]2(O)c3c(ccc4c3OC(C)(CCC=C(C)C)C=C4)NC(=O)[C@@H]2OC)cc1 (stereo not given in full)
inactive: Potency (OV90) | Potency (PA-1) | Potency (SKOV3) | Potency (Tov-21-G) | Potency (Tov112D)

CC(O)(CC(=O)O)CC(=O)OCc1ccc(O[C@@H]2O[C@H](CO)[C@@H](O)[C@H](O)[C@H]2O)cc1 (stereo not given in full)
inactive: Potency (OV90) | Potency (PA-1) | Potency (SKOV3) | Potency (Tov-21-G) | Potency (Tov112D)
